ChEMBL document CHEMBL1157539, “Thousands of chemical starting points for antimalarial lead identification” (Nature, 2010)

How the values were obtained:
Assay type in all cases: functional
[1] = system: Plasmodium falciparum; experiment: GSK_TCMDC: Inhibition of Plasmodium falciparum 3D7 in whole red blood cells, using parasite LDH activity as an index of growth. Test compounds present at 2uM
[2] = system: Plasmodium falciparum; experiment: GSK_TCMDC: Inhibition of Plasmodium falciparum Dd2 in whole red blood cells, using parasite LDH activity as an index of growth. Test compounds present at 2uM
[3] = system: HepG2; experiment: GSK_TCMDC: Percent inhibition of human HepG2 cell line. Test compounds present at 10uM.

SMILES	Inhibition [1] [%]	Inhibition [2] [%]	Inhibition [3] [%]
COc1c(C2CCN(CCCCNC(=O)c3oc(-c4ccc(Cl)cc4)cc3CO)CC2)ccc2c1CCCC2	100	95	80
CCCCCN1CCCN(Cc2cccc(NC(=O)c3cc4ccccc4s3)c2)CC1.O=C(O)C(F)(F)F	99	30	29
CCNc1cc(C(=O)N[C@@H](Cc2ccccc2)[C@H](O)CN[C@@H](C)c2ccccc2)cc(N2CCCC2=O)c1	98	96	7
Cc1cc(Nc2ncc(Cl)c(Nc3ccccc3C(N)=O)n2)n[nH]1	98	96	70
CS(=O)(=O)CCNCc1ccc(-c2ccc3c(Nc4ccc(Oc5ccccn5)cc4)ccnc3c2)o1	100	99	0
Cl.Nc1nc(N)c2c(ccc3nn(S(=O)(=O)N4CCCC4)cc32)n1	95	0	69
CCOc1ccc2c(=NN=Cc3ccccc3OC)cc(C)[nH]c2c1	99	93	11
Cc1nnc2c(N(C(=O)NCCc3ccccc3)C(=O)NCCc3ccccc3)cc3cc(Cl)ccc3n12	91	34	0
COc1ccc(-n2ccnc2SCC(=O)Nc2cccc(C(F)(F)F)c2)c(OC)c1	98	88	0
COc1ccc(CN2CCC(CNCc3cccc(-c4ccccc4)c3)CC2)cc1.O=C(O)C(F)(F)F	100	92	96
COc1ccc(-c2ccccc2CNc2nc(NCCc3ccc(O)cc3)nc(N3CCNCC3)n2)cc1.O=C(O)C(F)(F)F	86	3	48
COc1cc(NC(=O)c2cccs2)c(C(=O)NCc2ccc(C)cc2)cc1OC	93	88	3
C[C@H]1CN(Cc2cccc(-c3cc(CNC(=O)c4cccc(CN5CCN(C/C=C/c6ccccc6)CC5)c4)ccc3F)c2)CCN1.O=C(O)C(F)(F)F	98	46	98
CN(C)c1ccc(-c2csc(C(=O)NCC3CCN(Cc4ccc(C(C)(C)C)cc4)C3)c2)cc1.O=C(O)C(F)(F)F (stereo unspecified)	97	64	29
O=C(O)C(F)(F)F.O=S(=O)(NCCN1CCCC1)c1cccc(-c2ccc(CNCc3ccccc3)cc2)c1	95	41	54
CC(Cc1ccc(CNC(=O)NCc2ccc(CC(C)NCCc3cccc(Cl)c3)cc2)cc1)NCCc1cccc(Cl)c1 (stereo unspecified)	100	44	100
CCc1cc([C@H]2O[C@@H](n3cnc4c(NCC(c5ccccc5)c5ccccc5)nc(NCCNc5ccccn5)nc43)[C@H](O)[C@@H]2O)on1.O=CO	94	32	14
COc1cc2nccc(Nc3cc(C)cc(O)c3)c2cc1OC.Cl	97	0	0
N=C(N)Nc1nc(-c2ccc(NC(=O)Nc3cccc(-c4csc(NC(=N)N)n4)c3)cc2)cs1	94	80	0
Cc1cc(=O)[nH]c(-n2nc(C)cc2NC(=O)C(c2ccccc2)c2ccccc2)n1	96	77	31
COc1ccc(CN2CCCN(Cc3cccc(NC(=O)c4ccc(-c5ccccc5)cc4)c3)CC2)cc1.O=C(O)C(F)(F)F	94	24	37
Cc1ccc(O)cc1Nc1c(C(N)=O)cnc2ccc(-c3cncs3)cc12	100	99	21
